A short description of test [1]: E. coli DRC41 culture turbidity changes, primary screen, E. coli filamentation inducer project, strain DRC41, OD650, 48 h (AID 1152).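 Further: E. coli MC1000 strain DRC41 lacking acrAB efflux pump and sulA.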 The following applies: E. coli DRC41 (acrAB sulA), higher = more signal, called active from +8 up or from −8 down.
A short description of test [2]: small-molecule binders of probe aLefty1, primary screen, biochemical, small-molecule microarray, 635/667 nm fluorescence (AID 1153).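 Further: score merges spot fluorescence with signal-to-noise ratio from the scanned slide images.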 The settings on record: higher = more signal.
Test [3] in a line: PSAC antagonists in infected red cells, primary screen, cell-based, P. falciparum Indochina, OD700, 1 h (AID 1154). The settings on record: P. falciparum Indochina infected RBC osmotic lysis, higher = more signal, called active from +8 up or from −8 down.
The nature of test [4]: PSAC antagonists in infected red cells, primary screen, cell-based, P. falciparum Indochina, OD700, 2 h (AID 1155).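 Further: lysis reports solute entry through the parasite surface anion channel PSAC; channel blockers reduce lysis of infected cells.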 The following applies: P. falciparum Indochina infected erythrocytes, osmotic lysis OD700; higher = more signal, called active from +8 up or from −8 down.
The nature of test [5]: osmotic lysis modulators in infected erythrocytes, primary screen, PSAC antagonist project, cell-based, P. falciparum Indochina, OD700, 3 h (AID 1156). The settings on record: higher = more signal, called active from +8 up or from −8 down.
Test [6] is described as follows: PSAC antagonists in infected red cells, primary screen, cell-based, P. falciparum Indochina, OD700, 18 h (AID 1157). The settings on record: P. falciparum Indochina infected erythrocytes, osmotic lysis OD700, 18 h; higher = more signal, called active from +8 up or from −8 down.
Test [7] in a line: modulators of S6 phosphorylation in cells, primary screen, cell-based, A549, cytoblot, luminescence, serum-stimulated (AID 1158).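 Further: serum-stimulated A549 lung adenocarcinoma cells; signal is phosphorylated S6 detected by cytoblot immunostaining with HRP secondary.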 The settings on record: A549 phospho-S6 cytoblot, 5 h, higher = more signal.
For test [8], the target named is NADPH oxidase 2 (Homo sapiens) (UniProt P04839). Put plainly: NOX2-dependent H2O2 signal modulators, primary screen, NOX inhibitor project, cell-based, HEK293-NOX2, PMA-stimulated, Amplex Red fluorescence (AID 1159). Further: test concentration not given here. The settings on record: 45 min, higher = more signal, called active from +8 up or from −8 down.
Sequence of NADPH oxidase 2 (Homo sapiens) (P04839 whole entry, looked up): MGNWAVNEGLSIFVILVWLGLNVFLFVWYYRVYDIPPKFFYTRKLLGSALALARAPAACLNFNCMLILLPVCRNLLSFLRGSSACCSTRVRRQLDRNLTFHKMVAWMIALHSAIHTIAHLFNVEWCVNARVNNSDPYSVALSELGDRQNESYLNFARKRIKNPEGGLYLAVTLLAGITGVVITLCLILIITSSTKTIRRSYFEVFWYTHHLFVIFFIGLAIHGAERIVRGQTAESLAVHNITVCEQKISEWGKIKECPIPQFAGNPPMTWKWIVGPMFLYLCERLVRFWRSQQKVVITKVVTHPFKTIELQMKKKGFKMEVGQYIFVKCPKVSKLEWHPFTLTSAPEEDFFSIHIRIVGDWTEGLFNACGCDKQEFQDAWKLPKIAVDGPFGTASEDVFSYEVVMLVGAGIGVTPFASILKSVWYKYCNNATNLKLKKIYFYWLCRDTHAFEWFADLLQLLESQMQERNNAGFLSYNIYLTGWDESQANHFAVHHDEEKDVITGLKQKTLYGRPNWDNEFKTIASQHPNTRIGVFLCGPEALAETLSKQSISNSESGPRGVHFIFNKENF
The target in test [9] is NADPH oxidase 4 (Homo sapiens) (UniProt Q9NPH5). Put plainly: NOX4-dependent H2O2 signal modulators, primary screen, NOX inhibitor project, cell-based, HEK293-NOX4, tetracycline-induced, Amplex Red fluorescence (AID 1160). The following applies: 45 min, higher = more signal, called active from +8 up or from −8 down.
Sequence of NADPH oxidase 4 (Homo sapiens) (Q9NPH5 whole entry, looked up): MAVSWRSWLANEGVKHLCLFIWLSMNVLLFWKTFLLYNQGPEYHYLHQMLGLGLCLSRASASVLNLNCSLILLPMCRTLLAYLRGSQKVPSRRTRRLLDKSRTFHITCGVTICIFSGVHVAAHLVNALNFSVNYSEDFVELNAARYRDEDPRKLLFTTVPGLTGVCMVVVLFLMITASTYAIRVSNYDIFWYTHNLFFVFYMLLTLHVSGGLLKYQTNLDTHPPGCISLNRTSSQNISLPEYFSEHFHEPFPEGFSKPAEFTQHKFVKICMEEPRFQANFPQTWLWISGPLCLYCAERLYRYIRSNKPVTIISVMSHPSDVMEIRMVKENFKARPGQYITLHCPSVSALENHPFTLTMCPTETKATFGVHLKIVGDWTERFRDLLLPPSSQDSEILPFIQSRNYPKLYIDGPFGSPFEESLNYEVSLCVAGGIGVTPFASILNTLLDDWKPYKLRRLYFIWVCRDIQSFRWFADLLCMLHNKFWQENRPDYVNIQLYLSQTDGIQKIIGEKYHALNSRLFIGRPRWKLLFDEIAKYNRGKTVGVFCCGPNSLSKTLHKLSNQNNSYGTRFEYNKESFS
Test [10] addresses NADPH oxidase 5 (Homo sapiens) (UniProt Q96PH1). The test can be described thus: NOX5-dependent H2O2 signal modulators, primary screen, NOX inhibitor project, cell-based, HEK293-NOX5, Amplex Red fluorescence (AID 1161). The following applies: HEK293-NOX5, ionomycin, 45 min, higher = more signal.

Molecules are shown by their SMILES. Activity calls are given as the source filed them.

Sequence of NADPH oxidase 5 (Homo sapiens) (Q96PH1 whole entry, looked up): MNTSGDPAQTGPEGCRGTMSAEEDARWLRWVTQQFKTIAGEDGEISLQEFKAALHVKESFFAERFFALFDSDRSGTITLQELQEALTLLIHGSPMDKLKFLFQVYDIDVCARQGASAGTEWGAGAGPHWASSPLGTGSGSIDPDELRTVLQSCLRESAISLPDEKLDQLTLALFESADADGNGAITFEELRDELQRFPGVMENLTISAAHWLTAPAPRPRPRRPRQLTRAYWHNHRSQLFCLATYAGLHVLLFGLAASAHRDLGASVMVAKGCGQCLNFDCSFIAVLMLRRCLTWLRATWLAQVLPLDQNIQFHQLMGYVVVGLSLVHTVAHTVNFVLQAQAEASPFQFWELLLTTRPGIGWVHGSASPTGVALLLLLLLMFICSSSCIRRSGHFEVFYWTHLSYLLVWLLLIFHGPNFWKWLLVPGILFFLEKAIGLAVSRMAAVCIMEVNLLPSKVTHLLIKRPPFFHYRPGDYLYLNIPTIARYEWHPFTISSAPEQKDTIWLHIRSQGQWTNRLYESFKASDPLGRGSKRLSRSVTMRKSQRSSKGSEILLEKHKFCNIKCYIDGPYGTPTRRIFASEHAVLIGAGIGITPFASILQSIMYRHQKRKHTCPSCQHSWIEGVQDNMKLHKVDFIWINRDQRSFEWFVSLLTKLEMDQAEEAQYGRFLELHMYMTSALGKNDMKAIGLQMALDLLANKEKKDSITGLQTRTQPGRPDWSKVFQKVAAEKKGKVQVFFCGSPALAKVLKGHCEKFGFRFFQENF

In the case of `OCCCC1=CC(c2cccs2)N(Cc2cccc(OC(F)(F)F)c2)CC1` (stereo not given), the z-score in test [1] is -1.07 (inactive); in test [3] it was 7.72 (inactive); in test [4], 1.33 (inactive); in test [5] it was -0.499 (inactive); in test [6], 1.07 (inactive); in test [7], -0.105. Moreover, the z-score in test [8] was -0.257 (inactive); in test [9], -1.27 (inactive); in test [10] it was -1.11. Further, the composite z-score in [2] was -0.0109.
As to `COc1ccc(C#Cc2ccc3c(c2)[C@]2(C(=O)N3)[C@H](C(N)=O)[C@H]3C(=O)O[C@H](c4ccccc4)[C@H](c4ccccc4)N3[C@@H]2c2ccc(O)cc2)cc1`, the z-score in [1] is -0.203 (inactive); in test [3], 3.46 (inactive); in test [4] it was 1.63 (inactive); in test [5], 0.0128 (inactive); in test [6], 1.23 (inactive); in [7] it was 0.0535. In addition, the z-score is 0.945 (inactive) in [8], 0.346 (inactive) in test [9] and -1.04 in test [10]. This compound returned a composite z-score in [2] of -0.131.
Consider `CCCN1C(=O)[C@@H]2Cc3c([nH]c4ccccc34)[C@@H](c3cccc(O)c3)N2C1=O`, for which the z-score is -0.524 (inactive) in [1]; -0.578 (inactive) in test [3]; -0.108 (inactive) in test [4]; -0.539 (inactive) in test [5]; -0.114 (inactive) in [6]; 0.257 in test [7]. Further, the z-score was -0.904 (inactive) in test [8], -1.02 (inactive) in test [9] and -0.413 in test [10]. In test [2], this compound gave a composite z-score of 0.0742.
Regarding `CC1CC/C=C\[C@H]2OC34C=CCN(Cc5ccccc5)C(=O)[C@H]3N(CCO)C(=O)[C@@H]4C2C(=O)O1` (stereo not given in full), the z-score in test [1] was 0.788 (inactive); in [3] it was 3.52 (inactive); in test [4], -0.133 (inactive); in test [5], 0.272 (inactive); in test [6], -0.18 (inactive); in [7], -0.0144. In addition, the z-score in test [8] was 1.66 (inactive); in test [9], 0.0441 (inactive); in test [10] it was 2.24. In [2], this compound showed a composite z-score of -0.0867.
With `COC(=O)[C@]1(Cc2ccccc2CN=[N+]=[N-])N=C(c2ccc(OCCCO)cc2)O[C@@H]1c1ccccc1`, the z-score in [1] was -0.453 (inactive); in [3], 27.8 (active); in test [4], 26.4 (active); in test [5], -0.232 (inactive); in test [6], 6.71 (inactive); in [7], 0.008. Further, the z-score in test [8] was -2.2 (inactive); in test [9], -1.59 (inactive); in test [10] it was -2.6. Further, the composite z-score in test [2] stood at 0.14.
`CCCC=C(CCC)[C@@H](NC(=O)Cc1ccccc1)c1ccc(C(=O)OC)cc1`: the z-score in test [1] was -1.45 (inactive); in test [3], 1.19 (inactive); in test [4], 0.194 (inactive); in [5], -0.0448 (inactive); in [6], 0.25 (inactive); in test [7], -0.504. The z-score was -0.458 (inactive) in test [8], 0.261 (inactive) in test [9] and 1.89 in test [10]. The same compound registered a composite z-score in test [2] of 1.47.
As to `O=C1NC(=O)C2C1C=CC(C(O)c1ccc(-c3ccccc3)s1)N2Nc1ccccn1` (stereo not given), the z-score in test [1] was -0.513 (inactive); in test [3], 2.41 (inactive); in test [4], 1.14 (inactive); in test [5] it was 0.216 (inactive); in [6] it was 1.02 (inactive); in test [7], -0.697. The z-score is -1.09 (inactive) in [8], -2.3 (inactive) in test [9] and -1.44 in test [10]. In addition, in [2], the composite z-score turned out to be 0.114.
In the case of `CC(C)C(CO)N1C(=O)[C@@H]2[C@H]3C(=O)OCC=C[C@H]3OC23C=CCN(CCN2CCOCC2)C(=O)[C@@H]13` (stereo not given in full), the z-score is -0.706 (inactive) in test [1]; 0.897 (inactive) in test [3]; -0.136 (inactive) in test [4]; 0.675 (inactive) in test [5]; 0.0875 (inactive) in test [6]; -0.679 in test [7]. Further, the z-score in [8] was 1.26 (inactive); in test [9], 0.258 (inactive); in test [10], 2.02. Besides, the composite z-score in [2] is -0.263.
`[N-]=[N+]=NCc1ccccc1[C@H]1OC(c2ccc(OCCCO)cc2)=N[C@@]1(Cc1ccccc1N=[N+]=[N-])C(=O)NCCN1CCOCC1`: the z-score in test [1] is 0.0417 (inactive); in test [3], 24.7 (active); in test [4], 16.2 (active); in test [5], 1.7 (inactive); in [6], 1.85 (inactive); in [7], -0.0338. Also, the z-score is -0.753 (inactive) in [8], -0.358 (inactive) in test [9] and 1.41 in [10]. This compound also displayed a composite z-score in test [2] of 0.194.
For `COC(=O)C(CC#Cc1ccc2c(c1)[C@]1(C(=O)N2)[C@H](c2ccc(OCCO)cc2)N2[C@H](c3ccccc3)[C@H](c3ccccc3)OC(=O)[C@H]2[C@@H]1C(=O)O)C(=O)OC`, the z-score in test [1] is 1.55 (inactive); in test [3], 4.99 (inactive); in [4], 0.441 (inactive); in test [5], 1.17 (inactive); in test [6], -0.121 (inactive); in test [7], 0.641. Moreover, the z-score in test [8] is 1.18 (inactive); in test [9], 0.0107 (inactive); in [10] it was 0.918. In test [2], the composite z-score was 0.685.
With `CO[C@H]1O[C@H](CO)[C@@H](OC(=O)Nc2cccc(F)c2)[C@H](OC(=O)Nc2ccc3c(c2)OCO3)[C@H]1OC(=O)Nc1ccc2c(c1)OCO2`, the z-score is 0.903 (inactive) in test [1]; 6.15 (inactive) in [3]; 0.462 (inactive) in test [4]; 0.521 (inactive) in test [5]; 0.643 (inactive) in test [6]; -0.0353 in [7]. The z-score in test [8] was -3.15 (inactive); in test [9] it was -0.681 (inactive); in test [10], -2.02. This compound also gave a composite z-score in test [2] of 0.236.
As to `COC(=O)C(CC#Cc1ccc2c(c1)[C@]1(C(=O)N2)[C@H](C(=O)N2CCc3cc(OC)c(OC)cc3C2)[C@H]2C(=O)O[C@H](c3ccccc3)[C@H](c3ccccc3)N2[C@@H]1c1ccc(OCCO)cc1)C(=O)OC`, the z-score is 0.408 (inactive) in [1]; 6.17 (inactive) in test [3]; 2.37 (inactive) in test [4]; 1.15 (inactive) in test [5]; 1.28 (inactive) in [6]; 0.237 in test [7]. In addition, the z-score was 1.26 (inactive) in test [8], 0.487 (inactive) in [9] and 1.32 in [10]. For the same compound, the composite z-score in test [2] stood at 0.546.
Take `COC(=O)c1ccc(OC)c(/C=C\CC(CCc2ccccc2)OC(=O)c2ccncc2)c1` (stereo not given): the z-score in test [1] was -0.295 (inactive); in [3] it was 17.9 (active); in test [4], 3.19 (inactive); in test [5] it was 0.533 (inactive); in [6], 0.672 (inactive); in test [7] it was -0.224. Also, the z-score in [8] is -0.392 (inactive); in test [9] it was 0.67 (inactive); in [10] it was -0.11. In [2], the composite z-score is -0.251.

For the origin of these results see PubChem BioAssay.
